Here are results for seven molecules from PubChem BioAssay (Tox21).

Where “and” joins values, the source holds several entries; their conditions need not be identical. Equal entries are not always repeated. Results filed as inconclusive are left out. Some structures have more than one record in an assay (separate samples or runs), and their calls can disagree. Calls of active or inactive are those of the source. Unless noted, the call rests on the fitted dose curve.

Assay [1] in a line: Nuclear factor erythroid 2-related factor 2/antioxidant responsive element (Nrf2/ARE) small molecule agonists: qHTS cell viability counter screen in human keratinocytes (AID 1919968; active means well fitted curve in the direction sought with a large enough effect in the repeat runs; an effect the other way counts as inactive or inconclusive; further: nearly all actives have a fitted effect of over 55% in size). Put shortly:
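Viability counter-screen: KeratinoSens reporter cells, DMSO-delivered compounds, 23 h at 37 C, CellTiter-Fluor fluorescence.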
(In qHTS, concentration-response curves come from the screen itself.)

Assay [2] is described as follows: Nuclear factor erythroid 2-related factor 2/antioxidant responsive element (Nrf2/ARE) small molecule agonists: luciferase reporter gene qHTS assay in human keratinocytes (AID 1919969). Further: nearly all actives have a fitted effect of over 35% in size. Further: potency means the concentration at half of the fitted maximal effect. Background: A reporter such as luciferase makes a cellular process visible.
Assay [3] concerns the target Gonadotropin-releasing hormone receptor (Homo sapiens) (UniProt P30968). Kind of assay: Human gonadotropin-releasing hormone receptor (GnRHR) small molecule agonists, calcium flux assay in GnRHR-HEK293 cells (AID 1920063). Further: nearly all actives have a fitted effect of over 35% in size. In short, it runs like this:
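Tox21-format agonist screen using human GnRHR-expressing HEK293 cells and a fluorescent calcium dye; kinetic 3-min fluorescence reading after compound addition, 15-point concentration series run in triplicate.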

Assay [4] deals with KiSS-1 receptor (Homo sapiens) (UniProt Q969F8). As to the kind of experiment: Human kisspeptin (KISS1R) small molecule agonists, calcium flux assay in KISS1R-HEK293 cells (AID 1920064; active means well fitted curve in the direction sought with a large enough effect in the repeat runs; an effect the other way counts as inactive or inconclusive). In short, it runs like this:
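Intracellular calcium mobilization in KISS1R-HEK293 cells was recorded by fluorescence (Ex/Em 480/540) for 3 min following compound addition to cells pre-loaded 1 h with calcium dye.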
Background: A change in cytosolic calcium serves as a functional read-out for many receptors and channels.

Assay [5] can be described thus: G protein-coupled receptor (GPCR) small molecule agonists, calcium flux assay: HEK293 wild type cell line counter screen (AID 1920065). Put shortly:
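In this agonist-mode screen, ATP is the positive control and DMSO the vehicle. Cells grow 18 h before a 1 h dye incubation at 37 C; signal is taken at Ex/Em 480/540 over 3 min.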

The nature of assay [6]: p53 small molecule agonists, cell-based qHTS assay with human liver microsomes (AID 1963577).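 Further: p53 response element beta-lactamase reporter cells with liver microsomes plus NADPH.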 In short, it runs like this: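 With metabolic activation: human liver microsomes (0.5 mg/mL final) plus NADPH (0.5 mg/mL final) added alongside compounds to p53RE-bla cells; 16 h 37 C exposure; beta-lactamase read by LiveBLAzer fluorescence.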
Assay [7] in a line: p53 small molecule agonists, cell-based qHTS assay with rat liver microsomes (AID 1963578). In short, it runs like this: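 Metabolic activation by rat liver microsomes and NADPH, each 0.5 mg/mL final, added right after compounds to p53RE-bla reporter cells (4,000/well, plated 5 h earlier). 16 h at 37 C, then LiveBLAzer substrate for 2 h at room temperature in the dark; fluorescence read-out.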

Assay [8] can be described thus: p53 small molecule agonists, cell-based qHTS assay with human liver microsomes: qHTS cell viability counter screen (AID 1963579). Further: nearly all actives have a fitted effect of over 45% in size. In short, it runs like this:
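Metabolic activation used human liver microsomes and NADPH, both 0.5 mg/mL final, over 16 hours at 37 C on p53RE-bla cells (4,000/well). Cytotoxicity measured by CellTiter-Glo luminescence, 30 min at room temperature.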

Assay [9] in a line: p53 small molecule agonists, cell-based qHTS assay with rat liver microsomes: qHTS cell viability counter screen (AID 1963580). Further: nearly all actives have a fitted effect of over 45% in size. Put shortly:
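p53RE-bla HCT-116 cells (4,000/well) rested 5 h at 37 C, then given Tox21 compounds in DMSO with rat liver microsomes (0.5 mg/mL final) plus NADPH (0.5 mg/mL final) for 16 h at 37 C. Viability read by CellTiter-Glo luminescence after 30 min at room temperature.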

The nature of assay [10]: p53 small molecule agonists, cell-based qHTS assay: qHTS cell viability counter screen (AID 1963581). Further: nearly all actives have a fitted effect of over 45% in size. Put shortly:
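Compounds are pinned onto HCT-116 p53RE-bla cells and left 16 h at 37 C. Following the reporter FRET read, ATP is quantified by CellTiter-Glo luminescence after 30 min at room temperature.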

A short description of assay [11]: p53 small molecule agonists, cell-based qHTS assay (AID 1963582; active means well fitted activation curve with a large enough effect in the signal ratio in the repeat runs, not every such curve was filed as active; the % refers to the signal ratio). In short, it runs like this: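 Agonist activity was scored from beta-lactamase FRET fluorescence in p53RE-bla cells treated 16 h at 37 C with compounds in DMSO, substrate incubation being 2 h at room temperature.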
Assay [12] addresses 5-hydroxytryptamine receptor 2A (Homo sapiens) (UniProt P28223). As to the kind of experiment: 5-hydroxytryptamine receptor 2A (HTR2A) small molecule antagonists, cell-based qHTS assay (AID 1963586). Further: nearly all actives have a fitted effect of over 45% in size. Further: potency means the concentration at half of the fitted maximal effect. In short, it runs like this:
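Antagonist-mode intracellular calcium assay: DOI (4 nM) added after 5 min compound pre-incubation at room temperature to dye-loaded HTR2A-CHO cells. Fluorescence followed for 3 min, sampled every second.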

For assay [13] the target is unchanged. Kind of assay: 5-hydroxytryptamine receptor 2A (HTR2A) small molecule agonists, cell-based qHTS assay (AID 1963587). Further: nearly all actives have a fitted effect of over 30% in size. Further: potency means the concentration at half of the fitted maximal effect. Put shortly:
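HTR2A-CHO cells, plated 18 h at 37 C/5% CO2, dye-loaded 1 h at 37 C; compounds in DMSO added by pin tool (agonist mode). Intracellular calcium flux read as kinetic fluorescence on FDSS over 2 min at 1 s intervals.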

Assay [14] addresses Muscarinic acetylcholine receptor M1 (Homo sapiens) (UniProt P11229). As to the kind of experiment: Cholinergic receptor muscarinic 1 (CHRM1) small molecule antagonists, cell-based qHTS assay (AID 1963588). Further: nearly all actives have a fitted effect of over 40% in size. In short, it runs like this:
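CHRM1-CHO calcium-flux assay, antagonist mode. Cells were seeded 18 h, dye-loaded 1 h at 37 C and given compound for 5 min at RT, then acetylcholine was added at 50nM. FDSS fluorescence was read 3 min; 15 concentrations, three runs.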

The target is the same in assay [15]. As to the kind of experiment: Cholinergic receptor muscarinic 1 (CHRM1) small molecule agonists, cell-based qHTS assay (AID 1963589). Further: nearly all actives have a fitted effect of over 35% in size. Put shortly: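 Stable CHRM1-CHO cells (human receptor) were incubated 18 h, dye-loaded for 1 h at 37 C and exposed to test compounds for agonist activity, with calcium-dependent fluorescence followed kinetically.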
A short description of assay [16]: cAMP Responsive Elements (CRE) small molecule agonists, cell-based qHTS assay (AID 1963590). Put shortly: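 FRET-based beta-lactamase readout (LiveBLAzer B/G, 2 h RT) quantified CRE activation in HEK 293T CRE-bla cells after 3 h treatment with DMSO-dissolved compounds.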
Assay [17] is described as follows: cAMP Responsive Elements (CRE) small molecule antagonists, cell-based qHTS assay (AID 1963591; active means well fitted inhibition curve with a large enough effect in the signal ratio in the repeat runs, not every such curve was filed as active; the % refers to the signal ratio). In short, it runs like this:
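qHTS in CRE-bla HEK 293T cells: compound in DMSO, then 0.25 uM NKH477 (final), 3 h at 37 °C/5% CO2; beta-lactamase FRET read-out after 2 h substrate incubation.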

The target in assay [18] is Beta-2 adrenergic receptor (Homo sapiens) (UniProt P07550). Kind of assay: Adrenergic beta2 receptor (ADRB2) small molecule antagonists, cell-based qHTS assay (AID 1963592). Further: series mostly up to about 92 µM; nearly all actives have a fitted effect of over 50% in size. Put shortly: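 Cells (CHO, stable ADRB2 overexpression) incubated 18-20hr at 37C; compounds added from DMSO; agonist mix (1nM isoproterenol, 100uM IBMX, 25uM Ro-20-1724) added; 0.5hr RT; d2-cAMP and anti-cAMP-cryptate added; 1hr RT; 665/615 nm read.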

Assay [19] addresses D(2) dopamine receptor (Homo sapiens) (UniProt P14416). Kind of assay: Dopamine D2 receptor (DRD2) small molecule agonists, cell-based qHTS assay (AID 1963594). Further: nearly all actives have a fitted effect of over 35% in size. Put shortly: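 HEK293 cells stably expressing DRD2 were cultured 24 h at 37 C, then given Ro20-1724 (0.1 mM final) and compounds for 10 min at room temperature. NKH477 (200nM) was then added for 30 min. cAMP was read by HTRF.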

Assay [20] shares this target. Kind of assay: Dopamine D2 receptor (DRD2) small molecule antagonists, cell-based qHTS assay (AID 1963595; active means well fitted inhibition curve with a large enough effect in the signal ratio in the repeat runs, with a control signal flat; the % refers to the signal ratio; further: potency means the concentration at half of the fitted maximal effect). In short, it runs like this: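 HTRF cAMP read-out at 665 and 620 nm emission (340 nm excitation). Antagonist mode: compounds were tested against 12 nM quinpirole in DRD2-HEK293 cells, with 200 nM NKH477 raising cAMP and 0.1 mM Ro20-1724 blocking its breakdown.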

Chain of Gonadotropin-releasing hormone receptor (Homo sapiens) (P30968 whole entry, looked up): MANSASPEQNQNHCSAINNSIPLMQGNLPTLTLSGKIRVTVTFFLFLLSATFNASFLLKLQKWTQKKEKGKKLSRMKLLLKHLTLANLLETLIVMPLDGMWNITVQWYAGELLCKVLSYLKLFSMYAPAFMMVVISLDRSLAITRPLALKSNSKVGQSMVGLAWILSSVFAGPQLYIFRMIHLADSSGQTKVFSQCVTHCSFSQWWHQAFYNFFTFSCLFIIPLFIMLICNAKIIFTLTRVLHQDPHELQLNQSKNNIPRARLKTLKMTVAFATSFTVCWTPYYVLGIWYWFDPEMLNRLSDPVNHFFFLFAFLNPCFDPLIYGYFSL
Chain of Beta-2 adrenergic receptor (Homo sapiens) (P07550 whole entry, looked up): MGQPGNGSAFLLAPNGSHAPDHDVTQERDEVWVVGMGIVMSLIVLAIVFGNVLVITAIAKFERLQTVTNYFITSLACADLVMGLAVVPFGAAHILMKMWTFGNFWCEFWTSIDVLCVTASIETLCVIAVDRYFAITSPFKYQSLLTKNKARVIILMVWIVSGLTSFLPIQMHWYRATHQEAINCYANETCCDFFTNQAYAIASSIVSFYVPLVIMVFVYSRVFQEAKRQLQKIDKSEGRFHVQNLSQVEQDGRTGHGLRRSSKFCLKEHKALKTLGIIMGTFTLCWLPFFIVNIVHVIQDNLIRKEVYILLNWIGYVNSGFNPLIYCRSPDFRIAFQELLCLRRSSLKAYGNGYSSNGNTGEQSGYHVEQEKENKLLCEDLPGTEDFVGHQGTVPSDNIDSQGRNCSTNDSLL
Chain of D(2) dopamine receptor (Homo sapiens) (P14416 whole entry, looked up): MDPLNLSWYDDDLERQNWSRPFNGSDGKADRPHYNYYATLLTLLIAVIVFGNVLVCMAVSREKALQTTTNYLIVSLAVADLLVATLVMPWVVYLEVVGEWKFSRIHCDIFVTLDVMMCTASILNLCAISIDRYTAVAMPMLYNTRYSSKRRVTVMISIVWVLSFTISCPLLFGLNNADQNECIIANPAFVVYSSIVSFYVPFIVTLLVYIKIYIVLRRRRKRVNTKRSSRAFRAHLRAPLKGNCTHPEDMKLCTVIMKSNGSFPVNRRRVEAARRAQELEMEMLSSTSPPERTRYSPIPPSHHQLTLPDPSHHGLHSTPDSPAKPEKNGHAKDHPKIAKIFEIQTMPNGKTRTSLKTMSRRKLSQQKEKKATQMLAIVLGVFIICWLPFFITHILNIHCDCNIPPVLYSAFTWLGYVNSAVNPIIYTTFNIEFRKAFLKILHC
Chain of 5-hydroxytryptamine receptor 2A (Homo sapiens) (P28223 whole entry, looked up): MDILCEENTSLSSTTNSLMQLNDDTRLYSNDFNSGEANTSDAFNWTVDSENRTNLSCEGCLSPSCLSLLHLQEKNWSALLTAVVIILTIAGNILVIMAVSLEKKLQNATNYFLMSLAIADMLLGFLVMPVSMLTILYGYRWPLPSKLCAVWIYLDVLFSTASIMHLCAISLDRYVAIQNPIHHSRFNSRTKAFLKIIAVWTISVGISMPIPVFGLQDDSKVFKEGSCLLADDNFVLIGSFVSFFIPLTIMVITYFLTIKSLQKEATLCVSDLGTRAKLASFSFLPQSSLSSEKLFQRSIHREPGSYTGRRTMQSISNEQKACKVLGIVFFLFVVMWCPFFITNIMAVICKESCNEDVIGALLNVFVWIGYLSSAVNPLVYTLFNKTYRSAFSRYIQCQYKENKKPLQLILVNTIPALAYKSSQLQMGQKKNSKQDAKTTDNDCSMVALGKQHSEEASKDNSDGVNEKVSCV
Chain of Muscarinic acetylcholine receptor M1 (Homo sapiens) (P11229 whole entry, looked up): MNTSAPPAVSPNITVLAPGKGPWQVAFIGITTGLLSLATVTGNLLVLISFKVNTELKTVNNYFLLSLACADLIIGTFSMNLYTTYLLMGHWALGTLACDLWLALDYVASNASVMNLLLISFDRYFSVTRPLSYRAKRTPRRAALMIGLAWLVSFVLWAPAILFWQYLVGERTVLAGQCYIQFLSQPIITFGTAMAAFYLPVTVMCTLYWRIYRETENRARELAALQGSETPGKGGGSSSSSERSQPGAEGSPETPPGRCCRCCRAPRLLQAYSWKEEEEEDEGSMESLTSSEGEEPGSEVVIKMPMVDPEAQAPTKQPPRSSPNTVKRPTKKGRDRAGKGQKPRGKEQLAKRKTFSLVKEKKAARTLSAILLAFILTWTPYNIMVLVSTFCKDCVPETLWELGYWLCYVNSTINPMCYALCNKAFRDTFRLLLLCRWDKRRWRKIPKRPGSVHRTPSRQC
Chain of KiSS-1 receptor (Homo sapiens) (Q969F8 whole entry, looked up): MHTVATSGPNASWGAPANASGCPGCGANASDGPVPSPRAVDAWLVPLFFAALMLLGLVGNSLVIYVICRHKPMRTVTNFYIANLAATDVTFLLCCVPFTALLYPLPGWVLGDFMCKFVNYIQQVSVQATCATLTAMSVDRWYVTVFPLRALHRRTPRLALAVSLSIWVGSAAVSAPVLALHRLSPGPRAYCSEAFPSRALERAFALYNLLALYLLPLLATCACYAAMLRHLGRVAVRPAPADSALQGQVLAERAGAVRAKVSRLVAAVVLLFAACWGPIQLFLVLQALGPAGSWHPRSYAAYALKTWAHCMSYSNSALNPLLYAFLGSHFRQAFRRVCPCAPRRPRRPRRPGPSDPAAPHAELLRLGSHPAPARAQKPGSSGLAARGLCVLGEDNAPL

As to `C[Si]1(C)O[Si](C)(C)O[Si](C)(C)O[Si](C)(C)O1`, the Potency entry in assay [1], in [2], in assay [3], in [4], in [5] and in [6] was “inactive” each time. The Potency entry in assay [7], in assay [8], in assay [9], in [10], in assay [11] and in assay [12] was “inactive” in each case. The Potency entry in [13], in [14], in [15], in [16], in [17] and in [18] was “inactive” in each case. In addition, the Potency result in [19] and in assay [20] was “inactive” each time.
For `NCCN`, the Potency result in [1], in assay [2], in [3], in assay [4], in [5] and in assay [6] was “inactive” each time. Also, the Potency entry in assay [7], in [8], in [9], in assay [10], in assay [11] and in assay [12] was “inactive” in each case. The Potency result in assay [13], in assay [14], in assay [15], in assay [16], in [17] and in assay [18] was “inactive” in each case. For the same molecule, the Potency entry in assay [19] and in assay [20] was “inactive” throughout.
In the case of `NC(N)=S`, the Potency entry in assay [1], in [2], in assay [3], in [4], in assay [5] and in assay [6] was “inactive” each time. Besides, the Potency entry in assay [7], in [8], in assay [9], in [10], in assay [11] and in assay [14] was “inactive” throughout. The Potency result in [15], in [16], in assay [17], in assay [18], in [19] and in assay [20] was “inactive” each time. The Potency result in assay [12] is “inactive and 37.5 µM (active)”; in assay [13], “inactive and 54.9 µM (active)”.
As for `O=S1(=O)CC=CC1`, the Potency result in assay [1], in assay [2], in assay [3], in [4], in assay [5] and in [6] was “inactive” in each case. Besides, the Potency result in assay [7], in assay [8], in assay [9], in assay [10], in [11] and in [12] was “inactive” each time. Also, the Potency entry in [14], in assay [15], in assay [16], in [17], in [18] and in [19] was “inactive” throughout. The Potency result in assay [20] was “inactive”. The Potency in assay [13] is 37.6 µM (active) and inactive.
`CCC(Cc1c(I)cc(I)c(N)c1I)C(=O)O` (stereo not given): the Potency result in assay [1], in assay [2], in assay [3], in assay [4], in assay [5] and in assay [6] was “inactive” in each case. The Potency entry in assay [7], in [8], in assay [9], in assay [10], in assay [11] and in assay [13] was “inactive” throughout. Moreover, the Potency entry in assay [14], in assay [15], in [16], in [17], in [18] and in assay [19] was “inactive” each time. Moreover, the Potency result in assay [12] is “inactive and 3.65 µM (active)”; in assay [20], “inactive and 10.6 µM (active)”.
In the case of `c1ccc2c(c1)ccc1cc3c(ccc4ccccc43)cc12`, the Potency result in assay [1], in assay [3], in [4], in assay [5], in [6] and in assay [7] was “inactive” throughout. The Potency entry in [8], in assay [9], in assay [10], in assay [11], in [12] and in assay [13] was “inactive” throughout. Further, the Potency result in [14], in assay [15], in assay [16], in [17], in assay [18] and in assay [19] was “inactive” each time. Further, in assay [20], the Potency result is “inactive”. The Potency in assay [2] is 17 µM (active) and 2.15 µM (active).
Regarding `Cc1c(C(N)=O)cc([N+](=O)[O-])cc1[N+](=O)[O-]`, the Potency result in [1], in [2], in assay [3], in [4], in [5] and in assay [6] was “inactive” in each case. Further, the Potency entry in assay [7], in assay [8], in assay [9], in [10], in assay [11] and in [12] was “inactive” each time. Moreover, the Potency entry in [13], in assay [14], in [15], in assay [16], in [17] and in assay [18] was “inactive” throughout. Also, the Potency entry in assay [19] and in assay [20] was “inactive” each time.
